Assay results reported in PubChem BioAssay (EPA / NIEHS).
Records with an inconclusive call do not appear. Activity calls are given as the source filed them. How the source made its calls, unless noted: active means hit-call score of the fitted dose curve at least 0.9, where 1 is the maximum; inactive means score below 0.9.

Experiments:
[1] = target: Glucocorticoid receptor (Homo sapiens) (UniProt P04150); assay: ATG_GR_TRANS: Attagene TRANS-FACTORIAL HepG2 Assay for human Glucocorticoid Receptor (GR) (AID 2282978; active means hit-call score of the fitted dose curve at least 0.9, where 1 is the maximum;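 further: activators score as hits since higher reporter transcript over DMSO is fitted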); settings: HepG2 Attagene TRANS GR reporter, mRNA transcription
How it was run: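 HepG2 cells transiently transfected with GAL4-UAS reporter units and exogenous GR-Gal4 chimera, dosed 24 h. Reporter mRNA by RT-PCR, FAM labeling, HpaI digest and capillary electrophoresis; gain-of-signal fit versus DMSO.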

[2] = target: Bile acid receptor (Homo sapiens) (UniProt Q96RI1); assay: ATG_FXR_TRANS: Attagene TRANS-FACTORIAL HepG2 Assay for Farnesoid X Receptor (FXR) (AID 2282979; active means hit-call score of the fitted dose curve at least 0.9, where 1 is the maximum;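 further: hits raise reporter mRNA above DMSO so AC50 marks FXR activation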); settings: HepG2 Attagene TRANS FXR-GAL4 reporter transcription
How it was run: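 After 24 h chemical treatment of transfected HepG2 cells, GAL4-UAS reporter transcripts driven by an exogenous FXR-GAL4 fusion were measured by RT-PCR and capillary electrophoresis. Increases over DMSO were fitted.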

[3] = ATG_M_06_TRANS: Attagene TRANS-FACTORIAL HepG2 Assay for M06 Transcription Factor (Internal Marker) (AID 2282983; active means hit-call score of the fitted dose curve at least 0.9, where 1 is the maximum); settings: HepG2 Attagene TRANS M06 internal marker reporter
How it was run: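 Internal-marker background readout from a multiplexed TRANS reporter system in HepG2; 24 h dosing; mRNA induction quantified by RT-PCR plus capillary electrophoresis fluorescence; DMSO as negative control and baseline.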

[4] = target: Transcriptional activator Myb (Homo sapiens) (UniProt P10242); assay: ATG_Myb_CIS: Attagene CIS-FACTORIAL HepG2 Assay for human Myeloblastosis (Myb) Proto-Oncogene Transcription Factor (AID 2282986); settings: HepG2 Attagene CIS-FACTORIAL Myb reporter transcription; actives raise or lower the signal
How it was run: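 Transiently transfected HepG2 cells carrying a multiplexed cis-promoter reporter set report endogenous Myb activity after 24 h compound exposure. Reporter mRNA is read by RT-PCR with capillary electrophoresis of fluorescent products, fitted bidirectionally against DMSO.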

[5] = target: Nuclear respiratory factor 1 (Homo sapiens) (UniProt Q16656); assay: ATG_NRF1_CIS: Attagene CIS-FACTORIAL HepG2 Assay for human Nuclear Respiratory Factor 1 (NRF1) Orphan Gene (AID 2282987); settings: HepG2 NRF1 cis-element reporter, Attagene multiplex; actives raise or lower the signal
How it was run: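 HepG2 cells transiently transfected with multiple cis-regulated reporter units, exposed 24 h. Reporter mRNAs measured by RT-PCR, fluorescent labelling, HpaI digestion and capillary electrophoresis; bidirectional fitting against DMSO.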

[6] = ATG_NFI_CIS: Attagene CIS-FACTORIAL HepG2 Assay for human Nuclear Factor I (NFI) (AID 2282989); settings: HepG2 cis-regulatory reporter, NFI response element transcription; actives raise or lower the signal
How it was run: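 Cells: human liver HepG2, transiently transfected with promoter-regulated reporter transcription units. Exposure 24 h. Detection: fluorescent RT-PCR products separated by capillary electrophoresis, normalised to DMSO negative control.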

[7] = target: Myc proto-oncogene protein (Homo sapiens) (UniProt P01106); assay: ATG_Myc_CIS: Attagene CIS-FACTORIAL HepG2 Assay for human Myelocytomatosis (Myc) Proto-Oncogene Transcription Factor (AID 2282990); settings: HepG2, Attagene cis-reporter transcription factor activity; actives raise or lower the signal
How it was run: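 Multiplexed cis-reporter transcription in HepG2 cells after 24 h chemical treatment. Reporter mRNA measured by RT-PCR and capillary electrophoresis fluorescence; activity fitted bidirectionally against DMSO control.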

[8] = ATG_NF_kB_CIS: Attagene CIS-FACTORIAL HepG2 Assay for human Nuclear Factor Kappa B (NF-kB) (AID 2282991); settings: HepG2 Attagene cis-factorial NF-kB reporter mRNA; actives raise or lower the signal
How it was run: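 HepG2 cells transfected with cis-promoter-driven reporter units, so endogenous transcription factor activity is measured. Reporter mRNA quantified 24 h after dosing by RT-PCR and capillary electrophoresis, with bidirectional fitting against DMSO.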

[9] = ATG_NRF2_ARE_CIS: Attagene CIS-FACTORIAL HepG2 Assay for human Nuclear Factor Erythroid 2 Related Factor 2 (NFR2) response to Antioxidant Response Elements (ARE) (AID 2282992); settings: HepG2 Attagene ARE/NRF2 reporter, transcription factor activity; actives raise or lower the signal
How it was run: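 HepG2 cells transiently transfected with multiplexed cis-element reporter constructs, 24 h after chemical dosing; reporter mRNA quantified by RT-PCR, fluorescent primer extension, HpaI digestion and capillary electrophoresis. Bidirectional fit relative to DMSO.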

[10] = ATG_Oct_MLP_CIS: Attagene CIS-FACTORIAL HepG2 Assay for human Octamer-Binding Transcription Factor (Oct) (AID 2282993); settings: HepG2 Attagene cis-factorial Oct reporter, mRNA; actives raise or lower the signal
How it was run: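 HepG2, transient MRTU transfection, cis promoter elements; 24 h dosing; RT-PCR/CE fluorescence read-out of reporter mRNA; fit both directions vs DMSO.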

[11] = target: Cellular tumor antigen p53 (Homo sapiens) (UniProt P04637); assay: ATG_p53_CIS: Attagene CIS-FACTORIAL HepG2 Assay for human p53 Transcription Factor (AID 2282994); settings: HepG2 p53 cis-element reporter, Attagene mRNA; actives raise or lower the signal
How it was run: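 HepG2 cells transiently transfected with cis-regulated multiple reporter transcription units, dosed 24 h. Reporter mRNA measured by RT-PCR, 6-FAM primer extension, HpaI digestion and capillary electrophoresis; bidirectional fit relative to DMSO.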

[12] = target: Hepatocyte nuclear factor 4-alpha (Homo sapiens) (UniProt P41235); assay: ATG_HNF4a_TRANS: Attagene TRANS-FACTORIAL HepG2 Assay for human Hepatocyte Nuclear Factor 4 alpha (HNF4a) (AID 2282982; active means hit-call score of the fitted dose curve at least 0.9, where 1 is the maximum); settings: HepG2 HNF4a transactivation reporter, mRNA readout
How it was run: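 Cells used were human HepG2, transiently carrying GAL4-UAS reporter units read out against exogenous NR-GAL4 chimeras. Reporter transcript levels after 24 h dosing were quantified by fluorescent RT-PCR and capillary electrophoresis.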

[13] = ATG_M_32_TRANS: Attagene TRANS-FACTORIAL HepG2 Assay for M32 Transcription Factor (Internal Marker) (AID 2282984; active means hit-call score of the fitted dose curve at least 0.9, where 1 is the maximum;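 further: transcript level of a background control reporter unit measured by RT-PCR and capillary electrophoresis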); settings: HepG2 Attagene TRANS M32 internal marker reporter
How it was run: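 Human hepatoma HepG2, transient MRTU transfection, 24 h treatment. RNA → RT-PCR → fluorescent primer extension → HpaI digest (2 h, 37 C) → CE. Positive-direction fit vs DMSO.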

[14] = target: Nuclear receptor subfamily 4 group A member 2 (Homo sapiens) (UniProt P43354); assay: ATG_NURR1_TRANS: Attagene TRANS-FACTORIAL HepG2 Assay for human Nuclear Receptor Related Protein 1 (NURR1) (AID 2282985; active means hit-call score of the fitted dose curve at least 0.9, where 1 is the maximum); settings: HepG2 Attagene TRANS reporter, mRNA readout
How it was run: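 After 24 h chemical dosing, total RNA from transiently transfected HepG2 cells was reverse-transcribed and reporter cDNA PCR-amplified, FAM-labelled and analysed by capillary electrophoresis. Activity fitted in positive direction, DMSO as negative control.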

[15] = target: Oxysterols receptor LXR-beta (Homo sapiens) (UniProt P55055); assay: ATG_LXRb_TRANS: Attagene TRANS-FACTORIAL HepG2 Assay for human Liver X Receptor beta (LXRb) (AID 2282981; active means hit-call score of the fitted dose curve at least 0.9, where 1 is the maximum); settings: HepG2 Attagene TRANS GAL4-LXRb reporter, mRNA
How it was run: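 In this TRANS format, exogenous chimeric NR-Gal4 protein activity, not endogenous factors, drives reporter expression in transfected human HepG2 cells. Exposure lasted 24 h; reporter mRNA was read by fluorescent capillary electrophoresis.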

Measured: AC50

Sequence of Hepatocyte nuclear factor 4-alpha (Homo sapiens) (P41235 whole entry, looked up, the tested form may be a part): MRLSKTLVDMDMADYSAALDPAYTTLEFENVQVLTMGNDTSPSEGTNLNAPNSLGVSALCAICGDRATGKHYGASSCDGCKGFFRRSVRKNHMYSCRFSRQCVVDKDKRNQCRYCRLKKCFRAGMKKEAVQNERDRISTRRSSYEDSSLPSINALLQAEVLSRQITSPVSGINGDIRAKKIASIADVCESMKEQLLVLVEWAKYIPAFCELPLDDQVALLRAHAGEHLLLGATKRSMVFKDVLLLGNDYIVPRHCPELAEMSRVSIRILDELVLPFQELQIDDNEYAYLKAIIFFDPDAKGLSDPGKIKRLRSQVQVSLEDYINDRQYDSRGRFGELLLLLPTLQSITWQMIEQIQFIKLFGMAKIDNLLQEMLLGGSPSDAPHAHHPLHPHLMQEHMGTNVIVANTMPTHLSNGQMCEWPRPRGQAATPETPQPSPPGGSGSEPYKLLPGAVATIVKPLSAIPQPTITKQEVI
Sequence of Nuclear respiratory factor 1 (Homo sapiens) (Q16656 whole entry, looked up): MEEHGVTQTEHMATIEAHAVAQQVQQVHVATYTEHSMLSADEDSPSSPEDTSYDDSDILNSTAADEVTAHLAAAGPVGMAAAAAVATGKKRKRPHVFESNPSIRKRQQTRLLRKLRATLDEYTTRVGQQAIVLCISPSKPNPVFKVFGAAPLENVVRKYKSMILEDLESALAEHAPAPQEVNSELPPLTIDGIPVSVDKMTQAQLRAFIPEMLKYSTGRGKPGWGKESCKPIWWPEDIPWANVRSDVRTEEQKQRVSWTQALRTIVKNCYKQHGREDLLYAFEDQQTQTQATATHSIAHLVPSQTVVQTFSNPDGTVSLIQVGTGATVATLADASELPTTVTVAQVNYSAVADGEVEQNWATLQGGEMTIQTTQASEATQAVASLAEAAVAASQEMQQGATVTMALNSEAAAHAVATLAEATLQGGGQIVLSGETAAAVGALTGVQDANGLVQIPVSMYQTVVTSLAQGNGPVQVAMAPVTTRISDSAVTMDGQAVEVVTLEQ
Sequence of Glucocorticoid receptor (Homo sapiens) (P04150 whole entry, looked up, the tested form may be a part): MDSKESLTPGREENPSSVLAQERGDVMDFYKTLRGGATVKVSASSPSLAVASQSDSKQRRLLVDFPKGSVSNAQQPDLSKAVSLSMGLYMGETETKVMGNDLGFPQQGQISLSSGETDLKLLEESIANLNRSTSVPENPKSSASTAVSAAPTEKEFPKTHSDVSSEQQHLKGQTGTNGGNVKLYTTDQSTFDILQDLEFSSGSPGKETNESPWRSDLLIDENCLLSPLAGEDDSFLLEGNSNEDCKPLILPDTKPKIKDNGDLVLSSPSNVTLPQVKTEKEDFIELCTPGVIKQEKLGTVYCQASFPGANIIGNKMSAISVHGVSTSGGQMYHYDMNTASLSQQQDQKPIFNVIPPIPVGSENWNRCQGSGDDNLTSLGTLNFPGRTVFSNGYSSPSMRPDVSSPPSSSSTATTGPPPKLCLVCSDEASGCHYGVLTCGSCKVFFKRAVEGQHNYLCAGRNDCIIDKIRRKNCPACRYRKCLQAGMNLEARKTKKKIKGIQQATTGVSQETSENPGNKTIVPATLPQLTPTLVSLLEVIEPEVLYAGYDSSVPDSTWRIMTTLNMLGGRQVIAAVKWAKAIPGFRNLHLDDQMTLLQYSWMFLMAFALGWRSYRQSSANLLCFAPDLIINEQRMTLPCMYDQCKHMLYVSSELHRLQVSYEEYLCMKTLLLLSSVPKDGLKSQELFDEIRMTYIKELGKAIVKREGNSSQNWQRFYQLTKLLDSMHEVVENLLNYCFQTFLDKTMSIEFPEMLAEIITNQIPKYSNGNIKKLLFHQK
Sequence of Transcriptional activator Myb (Homo sapiens) (P10242 whole entry, looked up): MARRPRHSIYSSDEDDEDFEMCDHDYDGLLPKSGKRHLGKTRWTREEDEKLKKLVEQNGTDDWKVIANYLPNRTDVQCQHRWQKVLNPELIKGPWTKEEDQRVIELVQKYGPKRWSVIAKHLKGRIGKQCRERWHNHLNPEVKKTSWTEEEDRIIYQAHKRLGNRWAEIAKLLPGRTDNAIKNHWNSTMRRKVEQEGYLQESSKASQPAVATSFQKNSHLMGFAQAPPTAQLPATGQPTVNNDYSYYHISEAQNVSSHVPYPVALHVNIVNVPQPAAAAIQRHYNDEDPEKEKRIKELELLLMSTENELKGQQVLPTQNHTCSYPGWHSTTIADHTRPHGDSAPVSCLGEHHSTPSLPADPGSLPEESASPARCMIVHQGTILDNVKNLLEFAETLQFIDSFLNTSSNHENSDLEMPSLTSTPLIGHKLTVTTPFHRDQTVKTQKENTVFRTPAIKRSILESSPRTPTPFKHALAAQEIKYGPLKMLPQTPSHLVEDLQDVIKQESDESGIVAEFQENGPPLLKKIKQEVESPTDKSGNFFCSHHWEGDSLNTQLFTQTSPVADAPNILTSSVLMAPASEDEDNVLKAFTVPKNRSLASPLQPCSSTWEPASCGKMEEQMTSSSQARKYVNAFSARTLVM
Sequence of Myc proto-oncogene protein (Homo sapiens) (P01106 whole entry, looked up): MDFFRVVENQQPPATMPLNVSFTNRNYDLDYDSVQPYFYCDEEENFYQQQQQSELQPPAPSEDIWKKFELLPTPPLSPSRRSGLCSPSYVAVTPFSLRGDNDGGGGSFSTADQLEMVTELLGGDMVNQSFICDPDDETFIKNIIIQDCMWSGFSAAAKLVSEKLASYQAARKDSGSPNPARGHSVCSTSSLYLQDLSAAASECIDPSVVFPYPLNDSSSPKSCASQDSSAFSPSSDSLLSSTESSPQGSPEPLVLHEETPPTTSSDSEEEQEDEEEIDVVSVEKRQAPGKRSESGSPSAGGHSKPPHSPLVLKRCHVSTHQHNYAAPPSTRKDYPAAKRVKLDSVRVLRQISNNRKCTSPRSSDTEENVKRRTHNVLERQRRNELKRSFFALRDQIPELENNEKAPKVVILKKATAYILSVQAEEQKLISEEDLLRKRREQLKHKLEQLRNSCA
Sequence of Cellular tumor antigen p53 (Homo sapiens) (P04637 whole entry, looked up): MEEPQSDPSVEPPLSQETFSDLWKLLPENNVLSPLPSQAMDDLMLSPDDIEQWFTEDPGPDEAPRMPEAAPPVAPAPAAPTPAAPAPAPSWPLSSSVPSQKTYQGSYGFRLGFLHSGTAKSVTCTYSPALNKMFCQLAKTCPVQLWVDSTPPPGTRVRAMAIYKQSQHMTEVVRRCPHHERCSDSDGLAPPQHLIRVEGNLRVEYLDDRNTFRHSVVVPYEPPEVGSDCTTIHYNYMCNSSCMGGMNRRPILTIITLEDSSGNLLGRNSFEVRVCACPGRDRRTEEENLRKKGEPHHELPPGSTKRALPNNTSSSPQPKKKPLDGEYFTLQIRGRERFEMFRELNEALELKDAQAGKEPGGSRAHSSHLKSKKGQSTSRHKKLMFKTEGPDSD
Sequence of Bile acid receptor (Homo sapiens) (Q96RI1 whole entry, looked up, the tested form may be a part): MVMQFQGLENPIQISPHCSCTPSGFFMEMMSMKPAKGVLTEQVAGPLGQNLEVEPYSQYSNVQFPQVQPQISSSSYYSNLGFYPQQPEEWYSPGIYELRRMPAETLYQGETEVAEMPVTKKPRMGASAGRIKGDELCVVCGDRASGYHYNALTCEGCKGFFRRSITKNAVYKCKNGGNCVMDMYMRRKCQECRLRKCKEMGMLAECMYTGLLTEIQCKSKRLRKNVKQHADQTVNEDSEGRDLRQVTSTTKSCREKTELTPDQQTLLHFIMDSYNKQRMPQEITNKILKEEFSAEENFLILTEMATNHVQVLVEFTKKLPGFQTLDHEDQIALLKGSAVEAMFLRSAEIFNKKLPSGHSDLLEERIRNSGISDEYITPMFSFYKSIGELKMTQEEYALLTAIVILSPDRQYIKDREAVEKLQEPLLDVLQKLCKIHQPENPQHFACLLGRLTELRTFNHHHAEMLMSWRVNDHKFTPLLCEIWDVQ
Sequence of Nuclear receptor subfamily 4 group A member 2 (Homo sapiens) (P43354 whole entry, looked up): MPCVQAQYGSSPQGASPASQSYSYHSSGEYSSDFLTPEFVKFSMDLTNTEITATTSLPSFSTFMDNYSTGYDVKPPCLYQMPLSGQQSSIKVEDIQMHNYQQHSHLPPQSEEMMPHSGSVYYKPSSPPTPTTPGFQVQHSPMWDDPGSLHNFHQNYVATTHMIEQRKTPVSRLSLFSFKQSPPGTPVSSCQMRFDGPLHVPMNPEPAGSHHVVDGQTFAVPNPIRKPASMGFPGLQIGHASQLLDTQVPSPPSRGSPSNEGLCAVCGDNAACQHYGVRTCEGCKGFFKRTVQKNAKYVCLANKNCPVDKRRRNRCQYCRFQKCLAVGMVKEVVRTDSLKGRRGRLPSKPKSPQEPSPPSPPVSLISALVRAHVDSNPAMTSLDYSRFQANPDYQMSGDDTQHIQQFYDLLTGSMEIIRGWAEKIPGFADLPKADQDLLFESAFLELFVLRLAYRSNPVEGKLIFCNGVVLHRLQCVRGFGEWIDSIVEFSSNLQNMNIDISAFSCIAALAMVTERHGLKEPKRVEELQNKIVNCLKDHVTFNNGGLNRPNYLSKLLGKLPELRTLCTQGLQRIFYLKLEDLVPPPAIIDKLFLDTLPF
Sequence of Oxysterols receptor LXR-beta (Homo sapiens) (P55055 whole entry, looked up, the tested form may be a part): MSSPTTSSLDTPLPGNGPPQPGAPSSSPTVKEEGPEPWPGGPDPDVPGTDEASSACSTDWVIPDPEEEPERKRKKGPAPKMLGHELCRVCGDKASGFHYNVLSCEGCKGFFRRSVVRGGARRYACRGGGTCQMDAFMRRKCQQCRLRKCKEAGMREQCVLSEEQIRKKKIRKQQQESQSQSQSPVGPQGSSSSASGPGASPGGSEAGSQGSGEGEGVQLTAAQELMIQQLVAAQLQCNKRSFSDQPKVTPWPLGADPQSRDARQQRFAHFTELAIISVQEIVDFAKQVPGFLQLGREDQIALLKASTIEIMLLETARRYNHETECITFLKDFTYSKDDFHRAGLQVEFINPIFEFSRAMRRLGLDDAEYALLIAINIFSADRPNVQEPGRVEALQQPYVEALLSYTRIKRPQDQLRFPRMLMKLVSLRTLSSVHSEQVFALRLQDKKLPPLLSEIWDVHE

COc1cc(C(C)C)ccc1C
not listed: [12] | [13] | [14] | [15]
inactive: all other assays above

Nc1ccc(N)c2c1C(=O)c1ccccc1C2=O
active: [9] 5.63 µM | [10] 3.47 µM
not listed: [3] | [8] | [15]
inactive: all other assays above

COC(C)(C)CCCC(C)CC=O (stereo unspecified)
not listed: [2] | [3] | [4] | [5] | [13]
inactive: all other assays above

OCCCCC(O)CO (stereo unspecified)
inactive: [1] | [3] | [4] | [5] | [7] | [9] | [10] | [11]

O=P(O)(O)O
not listed: [2] | [11] | [13] | [14] | [15]
inactive: all other assays above

C=CCOC(=O)CCCCCC
not listed: [2] | [5] | [8] | [14] | [15]
inactive: all other assays above
